Hits are enriched below; roughly 3.9% of the tested compounds scored in any of these assays.
VDR inhibitor – Inhibitors of the vitamin D receptor (VDR): qHTS; hit rate 0.93% among 400,000; Potency, µM, for inactives: max response, negative = inhibition, actives largely listed as inhibitors; VDR-SRC2-3 peptide fluorescence polarization, 2 h; AID 504847, 2011; also: % is scaled to controls: 0 for no effect and ±100 for the full control effect
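Measured by FP: displacement of SRC2-3 coactivator peptide from VDR by library compounds, following a two-hour ambient incubation.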
BRCA1 expr act – qHTS Assay to Identify Small Molecule Activators of BRCA1 Expression; MCF7-BRCA1-FFLuc reporter, luminescence, 48 h; response scale: scaled: vehicle 0%, 10 µM genistein 100%; Potency, µM (highest dose often 46.1 µM), for inactives: top-dose activation, usual class: activators; hit rate 1.1% among 380,000; AID 624202, 2012; also: nearly all actives have a fitted effect of over 80% in size
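Activators of BRCA1 expression were detected as increased firefly luciferase luminescence in engineered MCF7 cells after 48 h compound incubation. Signals were scaled to genistein 10 microM as full activation.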
Tb PFK inh – qHTS Assay to Find Inhibitors of T. brucei phosphofructokinase | T. brucei PFK, ADP-Glo luminescence | ATP-dependent 6-phosphofructokinase (Trypanosoma brucei brucei), O15648 | hit rate 0.17% among 330,000 | Potency, µM (doses to about 57.5 µM), for the others: top-dose activity, negative = inhibition, usual class: inhibitors;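 also: 0% = uninhibited 1x PFK enzyme wells and -100% = no-enzyme wells; nearly all actives have a fitted effect of over 60% in size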
Target sequence (O15648 whole entry, looked up): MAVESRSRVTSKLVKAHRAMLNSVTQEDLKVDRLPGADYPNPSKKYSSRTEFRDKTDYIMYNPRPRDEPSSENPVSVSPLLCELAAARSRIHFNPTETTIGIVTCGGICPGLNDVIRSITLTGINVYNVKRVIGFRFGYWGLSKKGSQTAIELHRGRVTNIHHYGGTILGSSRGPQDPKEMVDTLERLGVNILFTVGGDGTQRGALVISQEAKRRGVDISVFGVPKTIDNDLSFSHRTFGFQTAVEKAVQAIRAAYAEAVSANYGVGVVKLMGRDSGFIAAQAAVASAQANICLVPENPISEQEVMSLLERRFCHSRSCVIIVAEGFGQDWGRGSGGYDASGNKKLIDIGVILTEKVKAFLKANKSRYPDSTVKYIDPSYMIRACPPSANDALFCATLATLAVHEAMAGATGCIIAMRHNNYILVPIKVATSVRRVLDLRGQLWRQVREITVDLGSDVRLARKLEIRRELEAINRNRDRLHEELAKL
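PFK 1.25 nM, F6P 0.5 mM, ATP 0.1 mM, 0.1 M TEA pH 8.0, 5 mM MgCl2, 0.01% Tween20, 0.1% BSA; 45 min RT. ADP-Glo readout. qHTS titration up to 57 uM; curves fitted, compounds curve-classed.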
PLK1 PBD inh – qHTS for Inhibitors of PLK1-PDB (polo-like kinase 1 - polo-box domain): Primary Screen. AID 720504, 2013. Plk1 PBD binding of FITC phosphopeptide, fluorescence polarization. Serine/threonine-protein kinase PLK1 (Homo sapiens), P53350. Potency, µM, for the others: max response, negative = inhibition, most hits filed as inhibitors. hit rate 2.8% among 360,000; also: series mostly up to about 57 µM; % is scaled to controls: 0 for no effect and ±100 for the full control effect; nearly all actives have a fitted effect of over 65% in size
Active calls of the source: *; ? = inconclusive; . = no result given. Calls follow the shape of the dose curve; as a rule, active = well fitted curve in the direction sought with a large enough effect; inconclusive = small, poorly fitted or top-dose-only effect, or another doubt; inactive = no such curve, though single readings can be large; an effect the other way counts as inactive or inconclusive. Potency is read from the fitted curve at half-maximal effect.

SMILES	VDR inhibitor	BRCA1 expr act	Tb PFK inh	PLK1 PBD inh
COc1ccc(C=NN=C2c3ccccc3-c3ccccc32)cc1OC	6%	-21%	.	9%
COc1ccc(C=NNc2ccc(S(=O)(=O)Nc3ccccc3C(=O)O)cc2[N+](=O)[O-])c(OC)c1	89µM*	1%	3%	30µM*
O=C(CN1C(=O)C(c2ccccc2)Oc2cccnc21)NCc1ccccc1F (centres undefined)	?	7%	6%	7.5µM*
Cc1cccc(C)c1NC(=O)CSc1nnc(C)n1CC1CCCO1 (centres undefined)	-6%	0%	4%	24µM*
O=C(CCC(=O)N(CC(=O)NC1CCCCC1)CC1CCCO1)Nc1nccs1 (centres undefined)	-7%	3%	-1%	27µM*
O=C1Nc2cc(C(=O)N3CCOCC3)ccc2S/C1=C/c1ccccc1F	.	2%	.	-2%
CCOC(=O)c1c(NC(=O)/C=C/c2ccc(C(C)C)cc2)sc2c1CCC2	-27%	.	.	.
CC(=O)c1ccc(OCc2cc(C(=O)N3CCN(c4ccccc4)CC3C)no2)cc1 (centres undefined)	-10%	?	0%	-9%
Cc1ccc(-c2cn3cccnc3n2)cc1	5%	122%	3%	-4%
C[C@@H](O)C#C[Si](C)(C)c1ccccc1	8%	.	.	.
CCCNC(=O)c1ccc(N2CC3CC(C2)c2cccc(=O)n2C3)c(NC(=O)Nc2ccc(CC)cc2)c1 (centres undefined)	4%	-7%	0%	-1%
O=C(Nc1nnc(-c2cccs2)o1)c1cccc(C(F)(F)F)c1	?	-80%	4%	30µM*
O=C(NCCc1cccs1)c1cccs1	-1%	6.3µM*	-7%	-11%
CC(=O)Nc1ccc(NC(=O)CCCN2C(=O)C(c3ccccc3)Oc3cccnc32)cc1 (centres undefined)	.	-20%	.	-2%
O=S(=O)(NCCN1CCOCC1)c1ccc(F)c(Cl)c1	?	-8%	-16%	3.4µM*
CCc1ccc2c(c1)NC(c1ccc(C)cc1)=NC(c1cccs1)=N2	-1%	.	.	.
O=C(CSc1nnc(-c2cccc(Br)c2)o1)N1CCNC1=O	?	10µM*	4%	-8%
CC1=NN(C(=O)c2cc(C)nn2C)C(O)(C(F)(F)F)C1 (centres undefined)	3%	-26%	0%	0%
COC(=O)c1cc(OC)c(OC)cc1NC(=O)CN1C(=O)c2ccccc2C1=O	-5%	0%	-3%	-3%
CN(C)c1ccc(C(=O)N=c2sccn2C)cc1[N+](=O)[O-]	-5%	11µM*	0%	-11%
Cc1ccc(S(=O)(=O)N2[C@@H](c3ccccc3)C(C(=O)O)=CC[C@H]2c2ccc(Cl)c(Cl)c2)cc1	?	0%	-3%	?
O=C(Nc1ccc2c(c1)OCO2)c1ccc2sc([C@H]3C[C@H](O)[C@@H](CO)O3)nc2c1	.	8.9µM*	.	-11%
C[C@H]1CN([C@@H](C)CO)C(=O)c2cc(Br)cnc2O[C@@H]1CN(C)C(=O)c1ccncc1	.	12%	.	-8%
COc1cc(/C=C2/C(C)=C(C#N)c3nc(N)c(C#N)c(C)c32)ccc1OCC(=O)O	7%	-8%	-7%	24µM*
COC(=O)[C@H](CCSC)NC(=O)c1ccc(NC[C@@H](N)CS)cc1-c1ccccc1	10µM*	.	.	.
SMILES	VDR inhibitor	BRCA1 expr act	Tb PFK inh	PLK1 PBD inh
CCOC(=O)C1(C)NC(c2cccs2)C2C(=O)N(c3ccc(OC)cc3)C(=O)C21 (centres undefined)	32µM*	-7%	6%	3.4µM*
COC(=O)CC1Oc2ccc(C)cc2-n2cc(-c3ccc(C)cc3)nc21 (centres undefined)	-23%	-15%	.	.
CCOc1cc(/C=C2\C(=N)N3N=CSC3=NC2=O)ccc1OS(=O)(=O)c1ccccc1	?	-13%	3%	24µM*
CCCC(=O)Nc1ccc(C(=O)Nc2cccc(OC)c2)cc1	-6%	42%	3%	3%
N/C(=N\OC(=O)c1cccs1)c1ccc(Cl)cc1	-15%	43%	3%	-3%
O=C1NC(=S)SC1=Cc1ccccc1Cl	?	-9%	.	21µM*
O=C(CCSc1nc(-c2ccco2)cc(C(F)(F)F)n1)Nc1ccc2c(c1)OCO2	4%	-12%	-2%	-4%
COc1ccc(N(CC(=O)NN=C2CCCC2)S(=O)(=O)c2ccccc2)cc1	-9%	-2%	-1%	-2%
CCc1nnc(NC(=O)C2CCCO2)s1 (centres undefined)	14%	28%	-24%	-11%
CCOC(=O)c1ccc(Cl)c(S(=O)(=O)N2CCCC2)c1	-20%	7%	-2%	21µM*
CCOc1cccc(C(=O)NC(=S)Nc2cccnc2)c1	-10%	17%	-3%	-3%
N/C(=N\OC(=O)c1ccco1)c1cccc(Br)c1	2%	-32%	-3%	-11%
N[C@@]1(C(=O)O)CO[C@H]2[C@H](C(=O)O)[C@H]21	14%	.	.	.
CN(C)CCCN(C(=O)COc1ccc(Cl)cc1)c1nc2cc3c(cc2s1)OCO3	-8%	13%	2%	-14%
COc1ccc(C(=O)O)c(O)c1OC	2%	.	.	.
CCc1ccc(/C=N/N2CCN(c3ccccn3)CC2)cc1	-18%	13µM*	1%	2%
COc1cc(OC)cc(C(=O)NNC(=O)c2ccc(-n3cncn3)c([N+](=O)[O-])c2)c1	4%	-7%	-4%	6%
COc1ccc(CC(=S)NCCc2ccccc2)cc1	?	0%	0%	7.5µM*
Cc1c2c(c(O)c3c(O)cccc13)C(=O)O[C@H]2C1C(N(C)C)C(O)=C(C(N)=O)C(=O)[C@H]1O (some centres undefined)	16µM*	.	.	.
CN(C)c1ccc(N/C=C/C(=O)c2ccco2)cc1	89µM*	?	-15%	1%
CC(C)(C)OC(=O)N[C@@H](CC(=O)OCc1ccccc1)C(=O)O	-5%	12%	-6%	27µM*
O=C(NC1CCCCCCC1)c1cc(-c2ccccn2)nc2ccccc12	-3%	-28%	1%	27µM*
CCOC(=O)N1CCN(C(=O)CSc2nnc(-c3ccccc3OC)o2)CC1	8%	-11%	3%	2%
CO/N=C\C(=N\Nc1ccc(OC)cc1)C(=O)c1ccccc1	10%	-16%	1%	5%
CN1CCN(Cc2c(O)ccc3cc(Br)ccc23)CC1	?	3%	2%	24µM*
SMILES	VDR inhibitor	BRCA1 expr act	Tb PFK inh	PLK1 PBD inh
O=C(Nc1ccccc1O)c1ccc([N+](=O)[O-])cc1	-8%	-41%	0%	-2%
CCCOc1ccc(CC2C(=O)Nc3ccc(Br)cc32)cc1 (centres undefined)	1%	.	.	.
CC(C)(C)OC(=O)[C@H](Cc1ccccc1)NC(=O)c1nc[nH]c1C(=O)N1CCN(C(=O)OC(C)(C)C)CC1	-14%	1%	2%	1%
CCC1CCCCN1C(=S)NC(=O)c1cccs1 (centres undefined)	-10%	-1%	-6%	-13%
CN(Cc1ccco1)c1nc(-c2ccoc2)nc2ccccc12	45µM*	.	.	.
Cc1ccc(C)c(/C=C2\N=C(c3ccccc3F)OC2=O)c1	79µM*	-4%	1%	-17%

High-throughput results as filed in PubChem.
